Source: PubChem (NMMLSC)
Myeloid diff 2: induction of myeloid progenitor differentiation, primary screen, cell-based, flow cytometry, MLPCN library; ER-HoxA9 myeloid progenitors, lysozyme-GFP differentiation; calls only at 10 µM; 1% of 360,000 active; AID 624256, 2012;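 active = normalized GFP-positive differentiation at or above the plate's own cutoff, the solvent-only control mean plus 3 SD; inconclusive = no clear call, values can overlap the other calls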;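 note: cells exposed to compound for four days before flow analysis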
ABCB6 inh 2: ABCB6 transporter inhibitors, primary screen, K562-ABCB6 cells, flow cytometry, MLPCN library; fluorescence ratio to DMSO, % at 10 µM; 0.19% of 360,000 active; K562-ABCB6 porphyrin accumulation, 1 h; active compounds read low; ATP-binding cassette sub-family B member 6 (Homo sapiens), Q9NP58;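 active = fluorescence ratio to DMSO below 75%, the collection mean minus 3 SD; inconclusive = too few cells collected in the well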;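 note: signal is porphyrin accumulated inside mitochondria; 100% equals median channel fluorescence of DMSO control wells; lower ratio means ABCB6 inhibition with less porphyrin fluorescence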
Target sequence (Q9NP58 whole entry, looked up): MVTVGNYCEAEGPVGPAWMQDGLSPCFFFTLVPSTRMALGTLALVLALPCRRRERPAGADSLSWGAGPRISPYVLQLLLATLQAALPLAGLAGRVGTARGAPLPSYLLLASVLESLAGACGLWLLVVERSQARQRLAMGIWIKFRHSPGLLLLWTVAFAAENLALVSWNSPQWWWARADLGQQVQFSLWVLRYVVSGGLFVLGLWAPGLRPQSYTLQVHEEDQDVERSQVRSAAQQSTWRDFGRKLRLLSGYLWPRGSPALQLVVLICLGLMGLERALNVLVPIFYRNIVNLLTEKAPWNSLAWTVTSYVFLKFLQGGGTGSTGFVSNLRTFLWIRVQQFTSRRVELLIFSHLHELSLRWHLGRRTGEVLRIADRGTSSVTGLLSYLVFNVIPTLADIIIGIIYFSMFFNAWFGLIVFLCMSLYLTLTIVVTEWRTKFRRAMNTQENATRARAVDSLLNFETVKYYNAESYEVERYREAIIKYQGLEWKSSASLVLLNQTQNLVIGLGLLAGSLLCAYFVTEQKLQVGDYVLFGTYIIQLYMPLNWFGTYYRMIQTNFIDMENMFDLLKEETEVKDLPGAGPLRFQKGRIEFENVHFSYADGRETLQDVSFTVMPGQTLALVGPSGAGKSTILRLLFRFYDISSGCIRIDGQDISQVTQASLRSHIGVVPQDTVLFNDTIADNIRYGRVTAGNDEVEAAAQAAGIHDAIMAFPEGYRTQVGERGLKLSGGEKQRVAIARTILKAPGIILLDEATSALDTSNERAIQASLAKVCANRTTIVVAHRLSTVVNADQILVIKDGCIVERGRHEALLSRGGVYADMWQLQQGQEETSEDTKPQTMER
Granule exo inh: LAMP-1 surface exposure blockers, TALL-104 cells – cell-based, flow cytometry, MLPCN library, primary screen | inhibition, % at 10 µM | TALL-104 LAMP-1 surface exposure; cells stimulated with thapsigargin and PMA | 0.66% of 360,000 active;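 active = inhibition above about 55%, limit read from the data; inconclusive = no clear call, values can overlap the other calls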
Exocytosis CP01: inhibitors of lytic granule exocytosis, confirmation, TALL-104 cells, flow cytometry, Cherry Pick01; shares compounds with Granule exo inh; LAMP-1 externalization; stimulated with PMA plus thapsigargin; inhibition, % at 10 µM; 11% of 1,500 active; in the data active = inhibition above about 60%;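 note: 0% = stimulated vehicle wells and 100% = unstimulated wells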
* = called active by the depositor; i = inactive; ? = inconclusive; / = no result shown; + = active, no number; ! = not confirmed by another sample. Most compounds without a hit are left out; they make up all but 1.8% or so of the library.

SMILES	Myeloid diff 2	ABCB6 inh 2	Granule exo inh	Exocytosis CP01
CCOc1ccc(OCCSc2ccc(S(=O)(=O)N3CCN(C)CC3)cn2)cc1	i	99	-2	/
O=Nc1nc2ncccn2c1-c1ccccc1	i	93	6	/
CC(C)C[C@@H](CN1CCC[C@H]1CN1C(=O)C(=O)NC[C@@H]1Cc1ccc(O)cc1)N1C[C@H](Cc2ccc(O)cc2)N(CC2CCCCCC2)C(=O)C1=O	i	100	4	/
CSc1ccccc1NC(=O)COC(=O)CCC(=O)c1ccc(F)cc1	i	97	-2	/
Cc1ccc(-c2cc(C(=O)Nc3ccccc3C)c3ccccc3n2)o1	i	103	82*	-5
CN1/C(=C\C=O)C(C)(C)c2ccccc21	i	261	3	/
C[C@H](CO)N1C[C@H](C)[C@@H](CN(C)Cc2ccc(Oc3ccccc3)cc2)Oc2c(NS(=O)(=O)c3cn(C)cn3)cccc2C1=O	i	98	-15	/
COc1cc2c3nnc(-c4ccc(F)cc4)c-3cn(Cc3ccc(F)cc3)c2cc1OC	i	137	16	/
O=c1c(-c2ccco2)nc2ccccc2n1C(c1ccccc1)c1nc2ccccc2[nH]1 (stereo unspecified)	i	/	-1	/
Cc1cc(C)n(-c2nc(SCCN(C)C)c3c4c(sc3n2)CCCC4)n1	i	108	70*	33
CC(C)=N/N=C(/c1ccc([N+](=O)[O-])cc1)C12CN3CN(CN(C3)C1)C2	i	97	-2	/
Oc1c(CN2CCOCC2)ccc2ccccc12	i	94	86*	-12
CCN(CC)c1ccc(N2C(=NC(=O)C3CC3)SC3CS(=O)(=O)CC32)cc1 (stereo unspecified)	i	97	-1	/
Cc1ccc(C(=O)N/C(=C\c2ccc(-c3ccc(Br)cc3)o2)C(=O)NCCCN(C)C)cc1	+	103	75*	99*
O=C(CSc1ncnc2c1cnn2CCc1ccccc1)Nc1cccc(C(F)(F)F)c1	i	92	83*	3
CCOc1ccc(S(=O)(=O)n2cc(-c3ccc(F)cc3)c(N)n2)cc1	i	89	74*	2
COc1ccc(C(=O)c2c(C(F)(F)F)oc3c2C(=O)c2ccccc2C3=O)cc1	/	106	25	/
O=C(C[n+]1cc(Br)cc2ccccc21)c1ccc(Br)cc1	i	138	0	/
C=CCN1C(=O)C(CC(=O)Nc2ccc(OCCC)cc2)N(CCCN2CCN(Cc3ccccc3)CC2)C1=S (stereo unspecified)	i	89	58*	21
CCOC(=O)c1[nH]c(C)c(C(=O)OCC(=O)NCc2ccc(OC)c(OC)c2)c1C	i	81	4	/
N#Cc1cn(Cc2ccco2)c(=O)[nH]c1=O	i	101	10	/
COc1ccc(C(=O)C2CCCN(Cc3cccn3-c3ccc(Cl)cn3)C2)c(OC)c1 (stereo unspecified)	i	98	68*	-1
COC(=O)c1cc(-c2ccc(C)o2)nc2ccccc12	i	100	50	/
Cc1cc2ccccn2c1C(=O)c1ccc([N+](=O)[O-])o1	/	118	50	/
CCCCCCCCC(c1nc2ccccc2[nH]1)N1CCN=C1c1cc2ccccc2[nH]1 (stereo unspecified)	i	101	76*	45
SMILES	Myeloid diff 2	ABCB6 inh 2	Granule exo inh	Exocytosis CP01
CCN(CC)CCNC(=O)c1ccc(NC(=O)Cc2ccccc2F)cc1	i	98	0	/
Cc1cc(C(=O)OCC(N)=O)c(C)n1-c1ccccc1	i	101	-1	/
O=C(Nc1sc2c(c1C(=O)NCc1ccco1)CCCC2)c1ccc2c(c1)OCO2	i	98	59*	-2
CCOC(=O)C1=NOC2(C1)C(=O)Nc1ccc(OC)cc12 (stereo unspecified)	i	104	0	/
Cc1cccc(Nc2c(O)nc[nH]c2=O)c1	i	99	-8	/
CC(=O)Nc1ccc(S(=O)(=O)N(C)c2ccccc2)cc1	i	102	9	/
Cc1ccc(C(=O)Nn2cnnc2)cc1Cl	i	97	8	/
CC[C@]12c3[nH]c4ccc(Cl)cc4c3CCN1C(=O)[C@@H](CC(=O)NCCCn1ccnc1)C[C@@H]2C(=O)N1CCN(C(=O)c2ccco2)CC1	i	98	-4	/
O=CNc1cc(-c2ccsc2)cn2c(-c3ccccc3)cnc12	i	110	71*	82*
COC(=O)CC(c1ccc(OC)c(OC)c1)c1ccc(OC)c(OC)c1	i	96	2	/
COc1ccc(-c2nc3cc(C)c(Br)c(C)n3c2Cc2ccccc2C(F)(F)F)cc1OC	i	98	-8	/
O=C1NC(=S)NC1(c1ccccc1)c1ccccc1	i	100	27	/
CC1(C2CC2)NC(=O)N(CC(=O)NCC(=O)Nc2ccc(F)c(F)c2F)C1=O (stereo unspecified)	i	101	56*	-12
CCOC(=O)[C@]12CCCC=C1N(Cc1ccco1)C(=O)[C@H](CC(=O)N1CCCC1)C2	i	94	-8	/
CCN(CC)S(=O)(=O)c1ccc(S(=O)(=O)N2CCC(N3CCCCC3)CC2)cc1	i	100	62*	-4
Cc1ccc(C)c(Cn2nnc3c(=O)[nH]c(C4CCCN(C(=O)C5CCC5)C4)nc32)c1 (stereo unspecified)	i	102	0	/
O=C1NC(=Nc2cccc(O)c2)S/C1=C\c1cccc([N+](=O)[O-])c1	i	103	8	/
c1ccc(C2=Nn3c(nnc3-c3ccncc3)SC2)cc1	i	100	2	/
O=S(=O)(/N=C(\Sc1ccccc1)c1ccccc1)c1ccc(Cl)cc1	i	99	13	/
CCn1cc(CN2CCc3c([nH]c4ccccc34)C2c2cccc(OC)c2OC)c(C)n1 (stereo unspecified)	i	96	59*	-5
O=S(=O)(c1ccc(Br)s1)N1CCN(c2ccc(F)cc2)CC1	i	82	66*	-13
CC(=O)OC[C@H]1O[C@@H](Oc2cc3ccc(=O)oc3cc2OC(C)=O)[C@H](OC(C)=O)[C@@H](OC(C)=O)[C@@H]1OC(C)=O	i	102	0	/
CSc1ccccc1NC(=O)CN(C)C(=O)CCc1c[nH]c2ccccc12	i	104	62*	-15
CCOc1ccccc1CN1CCN(C/C=C/c2ccc(OC)cc2)CC1CCO (stereo unspecified)	i	96	1	/
O=C(Nc1cccc(Cl)c1)c1ccc2c(c1)OCCO2	i	100	61*	-5
COc1ccc(N(CC(=O)N2CCc3ccccc32)S(=O)(=O)c2c(C)nn(C)c2C)cc1	i	102	3	/
O=Cc1ccc(OCCOc2ccc([N+](=O)[O-])cc2)cc1	i	102	2	/
COc1ccc(C(C#N)=Cc2cccc(OC)c2OC)cc1	?	97	-2	/
CCCCC[C@@H](C)N1C[C@@H](COCc2ccccc2)Oc2cc(N3CC[C@@H](N(C)C)C3)ccc2S1(=O)=O	i	96	58*	68*
